Results on two sequences are retold here after PMC7862700, “An all-to-all approach to the identification of sequence-specific readers for epigenetic DNA modifications on cytosine”.

Holding throughout (assay): DAPPL (digital affinity profiling via proximity ligation, sequencing); 10 mM Tris-HCl pH 7.5, 50 mM NaCl, 1 mM DTT, 4% glycerol, room temperature, 30 min; GST-TFs on glutathione beads, 16-mer random dsDNA library, 0.1% formaldehyde crosslink after washing; high values mean tight binding
Details in all cases: protein: recombinant; tags: N-terminal GST; dsDNA, one strand shown

One experiment concerns the target T1, FLI1 (Homo sapiens, UniProt Q01543 1-452).
T1 sequence: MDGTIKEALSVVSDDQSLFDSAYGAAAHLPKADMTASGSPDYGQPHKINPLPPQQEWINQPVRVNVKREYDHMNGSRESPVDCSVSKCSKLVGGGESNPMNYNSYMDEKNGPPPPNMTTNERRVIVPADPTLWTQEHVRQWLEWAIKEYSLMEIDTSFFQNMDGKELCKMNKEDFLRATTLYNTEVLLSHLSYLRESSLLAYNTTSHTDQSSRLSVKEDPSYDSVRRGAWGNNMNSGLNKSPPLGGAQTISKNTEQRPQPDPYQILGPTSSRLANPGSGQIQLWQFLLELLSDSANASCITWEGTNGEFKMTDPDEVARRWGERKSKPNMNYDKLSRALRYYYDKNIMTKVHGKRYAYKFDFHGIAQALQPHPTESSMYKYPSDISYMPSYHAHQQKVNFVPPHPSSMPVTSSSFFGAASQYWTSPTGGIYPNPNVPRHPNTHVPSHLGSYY
The method, boiled down: (§1)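 Binding signal is given per hexamer as its read frequency for a factor divided by its frequency in the tag-only sample. GST-fused human transcription factors were expressed in yeast, captured on glutathione beads, barcoded with DNA and pooled with that sample, then incubated with 200 nmole of a 16-mer random double-stranded DNA library in Tris/NaCl/DTT/glycerol buffer for 30 min at room temperature. The pools were then washed, crosslinked, proximity-ligated, amplified by PCR and sequenced on an Illumina NextSeq500.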

For a further experiment, the target named is T2, ELK1 (Homo sapiens, UniProt P19419 1-428).
T2 sequence: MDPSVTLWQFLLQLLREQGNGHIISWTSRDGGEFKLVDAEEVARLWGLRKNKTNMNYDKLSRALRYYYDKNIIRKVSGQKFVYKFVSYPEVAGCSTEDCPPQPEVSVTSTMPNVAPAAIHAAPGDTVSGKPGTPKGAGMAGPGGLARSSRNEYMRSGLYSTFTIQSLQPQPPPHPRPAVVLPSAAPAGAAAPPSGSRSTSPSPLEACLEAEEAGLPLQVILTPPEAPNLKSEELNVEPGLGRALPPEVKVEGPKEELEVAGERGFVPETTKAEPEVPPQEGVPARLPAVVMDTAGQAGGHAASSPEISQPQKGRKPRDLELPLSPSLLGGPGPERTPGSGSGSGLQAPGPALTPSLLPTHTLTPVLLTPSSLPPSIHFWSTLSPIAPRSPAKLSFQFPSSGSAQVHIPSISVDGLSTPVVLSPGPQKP
The method in brief:
as §1

Another experiment has as its target T3, GABPA (Homo sapiens, UniProt Q06546 1-454).
T3 sequence: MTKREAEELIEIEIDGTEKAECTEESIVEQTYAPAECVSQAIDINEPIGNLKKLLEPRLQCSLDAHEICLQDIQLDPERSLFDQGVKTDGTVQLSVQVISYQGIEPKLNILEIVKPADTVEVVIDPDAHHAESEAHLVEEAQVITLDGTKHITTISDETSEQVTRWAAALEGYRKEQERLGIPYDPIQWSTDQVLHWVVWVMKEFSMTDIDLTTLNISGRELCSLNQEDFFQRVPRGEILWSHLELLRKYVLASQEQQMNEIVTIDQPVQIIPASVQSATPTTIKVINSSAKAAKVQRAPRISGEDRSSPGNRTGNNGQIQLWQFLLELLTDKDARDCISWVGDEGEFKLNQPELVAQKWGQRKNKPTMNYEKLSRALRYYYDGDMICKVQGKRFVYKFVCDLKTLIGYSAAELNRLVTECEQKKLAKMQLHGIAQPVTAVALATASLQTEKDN
The method in brief: as §1

The next experiment has as its target T4, ERG (Homo sapiens, UniProt P11308 1-479).
T4 sequence: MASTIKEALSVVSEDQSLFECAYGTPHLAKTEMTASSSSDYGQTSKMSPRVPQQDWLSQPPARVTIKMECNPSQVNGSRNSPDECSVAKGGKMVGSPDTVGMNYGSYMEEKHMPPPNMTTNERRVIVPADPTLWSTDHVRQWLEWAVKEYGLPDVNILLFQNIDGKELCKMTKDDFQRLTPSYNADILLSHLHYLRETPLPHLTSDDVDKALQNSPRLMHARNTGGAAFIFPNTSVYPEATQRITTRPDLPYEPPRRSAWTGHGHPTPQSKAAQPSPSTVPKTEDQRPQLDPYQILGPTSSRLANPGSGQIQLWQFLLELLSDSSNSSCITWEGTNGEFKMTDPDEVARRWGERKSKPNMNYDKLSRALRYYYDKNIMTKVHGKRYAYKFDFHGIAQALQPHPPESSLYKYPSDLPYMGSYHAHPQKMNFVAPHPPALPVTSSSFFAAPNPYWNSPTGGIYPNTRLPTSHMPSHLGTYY
The method, boiled down:
as §1

A further experiment has as its target ELF1 (Homo sapiens, UniProt P32519 1-619). The method in brief:
as §1

The target in a further experiment is T5, EHF (Homo sapiens, UniProt Q9NZC4 1-300).
T5 sequence: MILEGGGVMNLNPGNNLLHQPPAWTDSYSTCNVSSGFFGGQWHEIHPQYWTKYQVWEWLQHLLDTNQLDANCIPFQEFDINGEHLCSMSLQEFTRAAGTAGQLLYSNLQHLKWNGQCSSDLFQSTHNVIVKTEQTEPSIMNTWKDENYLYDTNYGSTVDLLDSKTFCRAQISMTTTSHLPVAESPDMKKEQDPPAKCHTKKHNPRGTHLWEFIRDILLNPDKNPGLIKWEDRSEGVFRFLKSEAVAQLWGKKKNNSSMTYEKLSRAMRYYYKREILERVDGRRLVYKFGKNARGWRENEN
The method in brief:
as §1

The next experiment concerns the target SPI1 (Homo sapiens, UniProt P17947 1-270). The method in brief: as §1
A further experiment has as its target SPIB (Homo sapiens, UniProt Q01892 1-262). The method, boiled down: as §1
Another experiment concerns the target T6, ELK3 (Homo sapiens, UniProt P41970 1-407).
T6 sequence: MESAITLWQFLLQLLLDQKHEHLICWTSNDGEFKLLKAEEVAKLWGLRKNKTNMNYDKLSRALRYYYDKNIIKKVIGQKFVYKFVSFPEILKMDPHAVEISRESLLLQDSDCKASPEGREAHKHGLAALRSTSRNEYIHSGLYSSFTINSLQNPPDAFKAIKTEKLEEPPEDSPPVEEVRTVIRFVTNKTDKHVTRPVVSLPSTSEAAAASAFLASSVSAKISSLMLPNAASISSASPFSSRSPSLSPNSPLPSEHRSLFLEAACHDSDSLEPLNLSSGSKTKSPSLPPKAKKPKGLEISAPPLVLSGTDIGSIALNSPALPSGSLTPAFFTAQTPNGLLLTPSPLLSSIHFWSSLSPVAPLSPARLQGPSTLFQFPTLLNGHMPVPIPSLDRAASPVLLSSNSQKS
The method, boiled down:
as §1

The next experiment has as its target T7, FEV (Homo sapiens, UniProt Q99581 1-238).
T7 sequence: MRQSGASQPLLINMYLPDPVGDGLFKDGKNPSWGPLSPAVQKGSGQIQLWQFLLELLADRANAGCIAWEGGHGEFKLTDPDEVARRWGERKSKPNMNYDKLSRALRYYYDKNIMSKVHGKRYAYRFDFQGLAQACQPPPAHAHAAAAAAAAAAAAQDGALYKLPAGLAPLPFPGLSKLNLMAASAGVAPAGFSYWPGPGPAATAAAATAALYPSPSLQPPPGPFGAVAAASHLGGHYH
The method, boiled down: as §1

The target of a further experiment is ETV5 (Homo sapiens, UniProt P41161 1-510). The method, boiled down:
as §1

A further experiment deals with T8, SPIC (Homo sapiens, UniProt Q8N5J4 1-248).
T8 sequence: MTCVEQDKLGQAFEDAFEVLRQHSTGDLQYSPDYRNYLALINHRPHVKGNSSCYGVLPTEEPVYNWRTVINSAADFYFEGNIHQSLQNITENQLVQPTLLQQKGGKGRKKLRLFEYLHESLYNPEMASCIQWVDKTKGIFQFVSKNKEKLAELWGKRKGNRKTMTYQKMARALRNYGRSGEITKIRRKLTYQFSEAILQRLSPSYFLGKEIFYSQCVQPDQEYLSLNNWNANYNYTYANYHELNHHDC
The method in brief: as §1

In the next experiment the target is ELF4 (Homo sapiens, UniProt Q99607 1-663). The method, boiled down: as §1
Sequence of ELF4 (Q99607 whole entry): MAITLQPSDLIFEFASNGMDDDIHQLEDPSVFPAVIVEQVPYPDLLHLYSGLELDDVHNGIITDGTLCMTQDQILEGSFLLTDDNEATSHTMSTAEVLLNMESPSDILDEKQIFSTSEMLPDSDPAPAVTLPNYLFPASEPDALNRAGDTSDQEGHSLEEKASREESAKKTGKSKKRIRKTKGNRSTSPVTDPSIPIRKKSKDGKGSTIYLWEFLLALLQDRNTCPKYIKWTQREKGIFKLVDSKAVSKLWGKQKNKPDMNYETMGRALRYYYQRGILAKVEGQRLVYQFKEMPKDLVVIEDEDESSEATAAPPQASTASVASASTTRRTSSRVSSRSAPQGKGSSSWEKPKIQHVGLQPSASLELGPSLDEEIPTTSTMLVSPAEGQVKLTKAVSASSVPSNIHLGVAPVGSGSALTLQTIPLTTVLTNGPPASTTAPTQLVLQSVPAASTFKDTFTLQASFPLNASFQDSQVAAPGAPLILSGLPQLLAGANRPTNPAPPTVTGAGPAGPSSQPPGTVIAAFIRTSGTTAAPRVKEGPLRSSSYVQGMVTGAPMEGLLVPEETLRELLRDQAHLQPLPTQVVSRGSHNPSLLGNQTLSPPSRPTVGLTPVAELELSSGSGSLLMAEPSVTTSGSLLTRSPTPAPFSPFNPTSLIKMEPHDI
For a further experiment, the target named is T9, ELK4 (Homo sapiens, UniProt P28324-2 1-405).
T9 sequence: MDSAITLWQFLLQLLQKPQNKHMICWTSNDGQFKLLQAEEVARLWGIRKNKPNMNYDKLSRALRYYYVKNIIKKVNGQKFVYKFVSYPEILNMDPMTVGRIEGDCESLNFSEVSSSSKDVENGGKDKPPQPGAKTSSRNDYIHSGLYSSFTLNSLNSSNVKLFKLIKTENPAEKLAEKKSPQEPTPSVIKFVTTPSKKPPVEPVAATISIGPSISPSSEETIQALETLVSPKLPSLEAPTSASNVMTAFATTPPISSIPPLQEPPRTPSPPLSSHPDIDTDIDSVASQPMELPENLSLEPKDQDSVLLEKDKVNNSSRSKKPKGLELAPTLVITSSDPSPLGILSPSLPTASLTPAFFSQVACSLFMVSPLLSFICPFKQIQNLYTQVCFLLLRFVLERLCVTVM
The method in brief: as §1

The next experiment has as its target T10, ETV2 (Homo sapiens, UniProt O00321 1-342).
T10 sequence: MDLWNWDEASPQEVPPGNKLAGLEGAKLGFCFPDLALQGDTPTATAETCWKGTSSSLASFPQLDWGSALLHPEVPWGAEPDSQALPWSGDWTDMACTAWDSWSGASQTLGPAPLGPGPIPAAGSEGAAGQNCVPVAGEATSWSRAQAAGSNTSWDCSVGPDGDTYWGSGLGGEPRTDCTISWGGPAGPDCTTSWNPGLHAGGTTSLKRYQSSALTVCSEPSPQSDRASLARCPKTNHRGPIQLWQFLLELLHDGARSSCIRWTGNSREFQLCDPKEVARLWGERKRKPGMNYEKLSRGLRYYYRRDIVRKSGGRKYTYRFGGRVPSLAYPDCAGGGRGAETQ
The method, boiled down: as §1

In the next experiment the target is T11, ELF3 (Homo sapiens, UniProt P78545 1-371).
T11 sequence: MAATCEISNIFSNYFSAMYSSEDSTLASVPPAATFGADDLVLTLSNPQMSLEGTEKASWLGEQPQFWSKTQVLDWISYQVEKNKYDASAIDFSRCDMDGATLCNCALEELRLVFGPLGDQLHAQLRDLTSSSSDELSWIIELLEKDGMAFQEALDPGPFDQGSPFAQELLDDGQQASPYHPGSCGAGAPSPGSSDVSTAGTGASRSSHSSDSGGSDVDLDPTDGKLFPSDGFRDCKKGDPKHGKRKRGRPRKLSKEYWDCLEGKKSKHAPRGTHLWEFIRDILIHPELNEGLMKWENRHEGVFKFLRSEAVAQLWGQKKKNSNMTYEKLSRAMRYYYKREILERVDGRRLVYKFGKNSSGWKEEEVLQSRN
The method in brief: as §1

In another experiment the target is CRX (Homo sapiens, UniProt O43186 1-299). The method in brief: as §1
Sequence of CRX (O43186 whole entry): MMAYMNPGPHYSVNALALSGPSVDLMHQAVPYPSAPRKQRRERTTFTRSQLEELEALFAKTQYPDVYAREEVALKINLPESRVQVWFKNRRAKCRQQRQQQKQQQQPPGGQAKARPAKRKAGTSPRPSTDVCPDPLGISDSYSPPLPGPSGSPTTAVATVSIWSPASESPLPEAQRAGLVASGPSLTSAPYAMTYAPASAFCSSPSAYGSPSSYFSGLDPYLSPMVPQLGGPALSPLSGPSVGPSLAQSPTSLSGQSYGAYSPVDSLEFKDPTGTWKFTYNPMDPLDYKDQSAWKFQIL
Another experiment has as its target ETV1 (Homo sapiens, UniProt P50549 1-477). The method, boiled down: as §1

Sequence of ELF1 (P32519 whole entry): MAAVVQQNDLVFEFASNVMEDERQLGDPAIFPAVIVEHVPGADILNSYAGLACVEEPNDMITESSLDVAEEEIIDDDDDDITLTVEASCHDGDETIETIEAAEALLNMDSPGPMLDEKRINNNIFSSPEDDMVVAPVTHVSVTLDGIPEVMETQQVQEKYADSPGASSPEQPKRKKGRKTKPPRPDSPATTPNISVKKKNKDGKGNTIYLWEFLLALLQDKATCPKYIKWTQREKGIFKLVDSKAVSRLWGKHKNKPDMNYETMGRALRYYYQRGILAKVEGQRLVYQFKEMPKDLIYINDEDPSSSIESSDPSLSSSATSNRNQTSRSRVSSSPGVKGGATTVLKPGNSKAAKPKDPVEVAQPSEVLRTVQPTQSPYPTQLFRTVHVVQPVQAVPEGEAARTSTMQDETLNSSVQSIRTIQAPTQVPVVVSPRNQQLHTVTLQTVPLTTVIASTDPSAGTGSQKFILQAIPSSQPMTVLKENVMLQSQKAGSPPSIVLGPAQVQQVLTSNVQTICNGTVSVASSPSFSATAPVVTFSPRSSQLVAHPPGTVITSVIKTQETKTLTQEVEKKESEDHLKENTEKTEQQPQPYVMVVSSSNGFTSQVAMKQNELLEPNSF
Sequence of SPIB (Q01892 whole entry): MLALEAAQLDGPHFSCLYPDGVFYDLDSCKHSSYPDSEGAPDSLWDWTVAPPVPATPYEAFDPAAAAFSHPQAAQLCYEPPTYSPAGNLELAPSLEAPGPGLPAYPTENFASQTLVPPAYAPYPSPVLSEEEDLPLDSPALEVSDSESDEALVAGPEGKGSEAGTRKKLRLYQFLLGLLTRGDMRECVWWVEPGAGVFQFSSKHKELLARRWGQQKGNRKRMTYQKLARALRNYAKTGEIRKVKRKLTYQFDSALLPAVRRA
Sequence of ETV1 (P50549 whole entry): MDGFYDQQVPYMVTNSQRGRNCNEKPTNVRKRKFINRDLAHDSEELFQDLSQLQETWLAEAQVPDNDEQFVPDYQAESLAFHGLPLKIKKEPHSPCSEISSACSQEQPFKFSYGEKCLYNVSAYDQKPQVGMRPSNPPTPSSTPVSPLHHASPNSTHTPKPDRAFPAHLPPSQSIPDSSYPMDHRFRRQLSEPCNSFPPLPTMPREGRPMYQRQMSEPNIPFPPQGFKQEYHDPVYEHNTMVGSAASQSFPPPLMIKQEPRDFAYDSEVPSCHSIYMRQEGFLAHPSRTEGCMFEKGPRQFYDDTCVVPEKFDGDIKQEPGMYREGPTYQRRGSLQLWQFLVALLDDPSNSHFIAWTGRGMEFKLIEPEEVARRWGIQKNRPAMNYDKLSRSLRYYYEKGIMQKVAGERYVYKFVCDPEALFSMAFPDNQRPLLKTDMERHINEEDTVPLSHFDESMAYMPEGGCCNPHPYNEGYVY
Sequence of ETV5 (P41161 whole entry): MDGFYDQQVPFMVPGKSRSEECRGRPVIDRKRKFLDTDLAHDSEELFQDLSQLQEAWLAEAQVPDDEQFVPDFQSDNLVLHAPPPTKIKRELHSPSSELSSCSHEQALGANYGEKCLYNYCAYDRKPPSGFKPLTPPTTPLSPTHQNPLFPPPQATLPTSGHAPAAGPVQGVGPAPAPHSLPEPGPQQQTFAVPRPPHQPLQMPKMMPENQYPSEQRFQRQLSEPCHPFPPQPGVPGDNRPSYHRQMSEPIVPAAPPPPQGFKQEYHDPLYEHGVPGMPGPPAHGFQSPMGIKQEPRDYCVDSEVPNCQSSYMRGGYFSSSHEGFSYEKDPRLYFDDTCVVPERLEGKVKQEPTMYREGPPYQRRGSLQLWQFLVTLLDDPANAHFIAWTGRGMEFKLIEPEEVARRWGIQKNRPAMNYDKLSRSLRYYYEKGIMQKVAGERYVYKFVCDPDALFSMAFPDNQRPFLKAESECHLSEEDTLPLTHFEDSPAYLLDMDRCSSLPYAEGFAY

On to TGATGT, for which the binding signal was 1.31 fold enrichment (6-mer frequency, TF over GST control) with FLI1; 1.31 fold enrichment (6-mer frequency, TF over GST control) with ELK1; 1.19 fold enrichment (6-mer frequency, TF over GST control) with GABPA; 1.13 fold enrichment (6-mer frequency, TF over GST control) with ERG; 1.26 fold enrichment (6-mer frequency, TF over GST control) with ELF1; 1.14 fold enrichment (6-mer frequency, TF over GST control) with EHF. The binding signal with SPI1 is 1.25 fold enrichment (6-mer frequency, TF over GST control); in the experiment with SPIB, 1.41 fold enrichment (6-mer frequency, TF over GST control); with ELK3 it was 1.12 fold enrichment (6-mer frequency, TF over GST control); in the experiment with FEV, 1.26 fold enrichment (6-mer frequency, TF over GST control); in the experiment with ETV5, 1.22 fold enrichment (6-mer frequency, TF over GST control); with SPIC, 1.11 fold enrichment (6-mer frequency, TF over GST control). In addition, the binding signal was 1.32 fold enrichment (6-mer frequency, TF over GST control) with ELF4; 1.31 fold enrichment (6-mer frequency, TF over GST control) with ELK4; 1.26 fold enrichment (6-mer frequency, TF over GST control) in the experiment with ETV2; 1.21 fold enrichment (6-mer frequency, TF over GST control) with ELF3; 1.05 fold enrichment (6-mer frequency, TF over GST control) in the experiment with CRX; 1.26 fold enrichment (6-mer frequency, TF over GST control) in the experiment with ETV1.
Consider CCCCTG, for which the binding signal was 1.22 fold enrichment (6-mer frequency, TF over GST control) with FLI1; 1.23 fold enrichment (6-mer frequency, TF over GST control) in the experiment with ELK1; 1.26 fold enrichment (6-mer frequency, TF over GST control) in the experiment with GABPA; 1.18 fold enrichment (6-mer frequency, TF over GST control) in the experiment with ERG; 1.22 fold enrichment (6-mer frequency, TF over GST control) with ELF1; 1.17 fold enrichment (6-mer frequency, TF over GST control) in the experiment with EHF. For the same sequence, the binding signal is 1.25 fold enrichment (6-mer frequency, TF over GST control) with SPI1; 1.1 fold enrichment (6-mer frequency, TF over GST control) with SPIB; 1.27 fold enrichment (6-mer frequency, TF over GST control) in the experiment with ELK3; 1.18 fold enrichment (6-mer frequency, TF over GST control) in the experiment with FEV; 1.22 fold enrichment (6-mer frequency, TF over GST control) with ETV5; 1.16 fold enrichment (6-mer frequency, TF over GST control) with SPIC. Moreover, the binding signal with ELF4 is 1.21 fold enrichment (6-mer frequency, TF over GST control); in the experiment with ELK4 it was 1.46 fold enrichment (6-mer frequency, TF over GST control); with ETV2, 1.03 fold enrichment (6-mer frequency, TF over GST control); with ELF3, 1.21 fold enrichment (6-mer frequency, TF over GST control); with CRX it was 1.07 fold enrichment (6-mer frequency, TF over GST control); with ETV1, 1.24 fold enrichment (6-mer frequency, TF over GST control).
